{"source": "the supplement of paper PMC8007513", "tested_on": "Trichoderma virens ATCC 9645", "assay": "growth yield (OD600) with compound + IPBC relative to untreated control; higher = less growth inhibition", "conditions": "compound concentration: 100 uM, IPBC concentration: 200 ng/ml", "in_short": "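Trichoderma virens ATCC 9645 spores, from potato dextrose agar plates grown for 7 days, were brought to 15,000 spores ml^−1 in potato dextrose broth and dispensed as 100 μl aliquots into 96-well plates. Each aliquot received library compounds at 100 μM final, with or without a biocide at 200 ng ml^−1, before growth at 30 °C and OD600 readings on a BioTek EL800 at 40 h and 72 h. Growth is expressed relative to the control containing neither agent and represents means of duplicate screens.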", "note": "Counter-ions that a name gives are not always drawn. ± gives the standard error. Among all 1,300 compounds or so, about 130 (10%) showed an effect of 50% or more. Only a selection was taken, and strong results are over-represented in it overall."}
{"smiles": "C[C@]12COC(=O)C[C@@H]1CC[C@@H]1[C@@H]2CC[C@@]2(C)[C@H]1CC[C@]2(C)O", "note": "[Oxandrolone] + CCCCNC(=O)OCC#CI [3-iodo-2-propynyl butylcarbamate (IPBC)]", "values": [{"measurement": "growth yield", "setting": "40 h", "value": "102.8 ± 0.79", "unit": "%"}, {"measurement": "growth yield", "setting": "72 h", "value": "101.8 ± 0.94", "unit": "%"}]}
{"smiles": "C[C@@H]1C[C@@H]([C@H](O)CC2CC(=O)NC(=O)C2)C(=O)[C@@H](C)C1", "note": "[Cycloheximide] + CCCCNC(=O)OCC#CI [3-iodo-2-propynyl butylcarbamate (IPBC)]", "values": [{"measurement": "growth yield", "setting": "40 h", "value": "34.3 ± 2.9", "unit": "%"}, {"measurement": "growth yield", "setting": "72 h", "value": "85.7 ± 3.2", "unit": "%"}]}
{"smiles": "CC(NCCC(c1ccccc1)c1ccccc1)c1ccccc1", "note": "(configuration not stated) [Fendiline hydrochloride] + CCCCNC(=O)OCC#CI [3-iodo-2-propynyl butylcarbamate (IPBC)]", "values": [{"measurement": "growth yield", "setting": "40 h", "value": "70.37 ± 0.16", "unit": "%"}, {"measurement": "growth yield", "setting": "72 h", "value": "93.7 ± 1.4", "unit": "%"}]}
{"smiles": "CC1OC(OC2/C=C/C=C/C=C/C=C/CC/C=C/C=C/[C@H](C)[C@@H](O)[C@@H](C)[C@H](C)OC(=O)CC(O)CC(O)CC(O)CCC(O)C(O)C[C@]3(O)CC(O)C(C(=O)O)C(C2)O3)C(O)C(N)C1O", "note": "(some centres not stated) [Nystatine] + CCCCNC(=O)OCC#CI [3-iodo-2-propynyl butylcarbamate (IPBC)]", "values": [{"measurement": "growth yield", "setting": "40 h", "value": "50.5 ± 2.5", "unit": "%"}, {"measurement": "growth yield", "setting": "72 h", "value": "104 ± 2.3", "unit": "%"}]}
{"smiles": "Cc1ccnc(NS(=O)(=O)c2ccc(N)cc2)n1", "note": "[Sulfamerazine] + CCCCNC(=O)OCC#CI [3-iodo-2-propynyl butylcarbamate (IPBC)]", "values": [{"measurement": "growth yield", "setting": "40 h", "value": "88.2 ± 6.2", "unit": "%"}, {"measurement": "growth yield", "setting": "72 h", "value": "90.9 ± 4.7", "unit": "%"}]}
{"smiles": "COC(=O)[C@H]1[C@H]2C[C@@H]3c4[nH]c5cc(OC)ccc5c4CCN3C[C@H]2C[C@@H](OC(=O)c2cc(OC)c(OC)c(OC)c2)[C@@H]1OC", "note": "[Reserpine] + CCCCNC(=O)OCC#CI [3-iodo-2-propynyl butylcarbamate (IPBC)]", "values": [{"measurement": "growth yield", "setting": "40 h", "value": "102 ± 3.2", "unit": "%"}, {"measurement": "growth yield", "setting": "72 h", "value": "104 ± 2", "unit": "%"}]}
{"smiles": "Cc1oncc1C(=O)Nc1ccc(C(F)(F)F)cc1", "note": "[Leflunomide] + CCCCNC(=O)OCC#CI [3-iodo-2-propynyl butylcarbamate (IPBC)]", "values": [{"measurement": "growth yield", "setting": "40 h", "value": "40.2 ± 3", "unit": "%"}, {"measurement": "growth yield", "setting": "72 h", "value": "82 ± 1.5", "unit": "%"}]}
{"smiles": "CN[C@@H]1[C@@H](O)[C@@H](O[C@@H]2[C@@H](O)[C@H](O[C@H]3O[C@H](CN)CC[C@H]3N)[C@@H](N)C[C@H]2N)OC[C@]1(C)O.CN[C@@H]1[C@@H](O)[C@@H](O[C@@H]2[C@@H](O)[C@H](O[C@H]3O[C@H]([C@@H](C)N)CC[C@H]3N)[C@@H](N)C[C@H]2N)OC[C@]1(C)O.CN[C@@H]1[C@@H](O)[C@@H](O[C@@H]2[C@@H](O)[C@H](O[C@H]3O[C@H]([C@@H](C)NC)CC[C@H]3N)[C@@H](N)C[C@H]2N)OC[C@]1(C)O", "note": "[Gentamicine sulfate] + CCCCNC(=O)OCC#CI [3-iodo-2-propynyl butylcarbamate (IPBC)]", "values": [{"measurement": "growth yield", "setting": "40 h", "value": "98.3 ± 7.5", "unit": "%"}, {"measurement": "growth yield", "setting": "72 h", "value": "101 ± 4.4", "unit": "%"}]}
{"smiles": "CC(C(=O)O)c1cccc(C(=O)c2ccccc2)c1", "note": "(configuration not stated) [Ketoprofen] + CCCCNC(=O)OCC#CI [3-iodo-2-propynyl butylcarbamate (IPBC)]", "values": [{"measurement": "growth yield", "setting": "40 h", "value": "74 ± 0.95", "unit": "%"}, {"measurement": "growth yield", "setting": "72 h", "value": "86.4 ± 1.5", "unit": "%"}]}
{"smiles": "CC(C(=O)O)c1ccc(-c2ccccc2)c(F)c1", "note": "(configuration not stated) [Flurbiprofen] + CCCCNC(=O)OCC#CI [3-iodo-2-propynyl butylcarbamate (IPBC)]", "values": [{"measurement": "growth yield", "setting": "40 h", "value": "43.4 ± 3.3", "unit": "%"}, {"measurement": "growth yield", "setting": "72 h", "value": "76.9 ± 2", "unit": "%"}]}
{"smiles": "CCC(=O)O[C@]1(C(=O)CCl)[C@@H](C)C[C@H]2[C@@H]3CCC4=CC(=O)C=C[C@]4(C)[C@@]3(F)[C@@H](O)C[C@@]21C", "note": "[Clobetasol propionate] + CCCCNC(=O)OCC#CI [3-iodo-2-propynyl butylcarbamate (IPBC)]", "values": [{"measurement": "growth yield", "setting": "40 h", "value": "109 ± 7.2", "unit": "%"}, {"measurement": "growth yield", "setting": "72 h", "value": "106 ± 4.7", "unit": "%"}]}
{"smiles": "CC(=O)NC1CCSC1=O", "note": "(racemic) [N-Acetyl-DL-homocysteine Thiolactone] + CCCCNC(=O)OCC#CI [3-iodo-2-propynyl butylcarbamate (IPBC)]", "values": [{"measurement": "growth yield", "setting": "40 h", "value": "95.8 ± 7.8", "unit": "%"}, {"measurement": "growth yield", "setting": "72 h", "value": "96.3 ± 7.8", "unit": "%"}]}
{"smiles": "Clc1cccc(Cl)c1NC1=NCCN1", "note": "[Clonidine hydrochloride] + CCCCNC(=O)OCC#CI [3-iodo-2-propynyl butylcarbamate (IPBC)]", "values": [{"measurement": "growth yield", "setting": "40 h", "value": "92.9 ± 5.6", "unit": "%"}, {"measurement": "growth yield", "setting": "72 h", "value": "99.2 ± 4.4", "unit": "%"}]}
{"smiles": "C[C@@H]1[C@H](O)[C@@H](C)/C=C/C=C/C=C/C=C/C=C/C=C/C=C/[C@H](O[C@@H]2O[C@H](C)[C@@H](O)[C@H](N)[C@@H]2O)C[C@@H]2O[C@](O)(C[C@@H](O)C[C@@H](O)[C@H](O)CC[C@@H](O)C[C@@H](O)CC(=O)O[C@H]1C)C[C@H](O)[C@H]2C(=O)O", "note": "[Amphotericin B] + CCCCNC(=O)OCC#CI [3-iodo-2-propynyl butylcarbamate (IPBC)]", "values": [{"measurement": "growth yield", "setting": "40 h", "value": "37.3 ± 4.6", "unit": "%"}, {"measurement": "growth yield", "setting": "72 h", "value": "92.61 ± 0.73", "unit": "%"}]}
{"smiles": "CCN(CC)C(=O)Nc1ccc(OCC(O)CNC(C)(C)C)c(C(C)=O)c1", "note": "(configuration not stated) [Celiprolol hydrochloride] + CCCCNC(=O)OCC#CI [3-iodo-2-propynyl butylcarbamate (IPBC)]", "values": [{"measurement": "growth yield", "setting": "40 h", "value": "87 ± 5.7", "unit": "%"}, {"measurement": "growth yield", "setting": "72 h", "value": "92.2 ± 3.9", "unit": "%"}]}
{"smiles": "NC(CO)C(=O)NNCc1ccc(O)c(O)c1O", "note": "(configuration not stated) [Benserazide hydrochloride] + CCCCNC(=O)OCC#CI [3-iodo-2-propynyl butylcarbamate (IPBC)]", "values": [{"measurement": "growth yield", "setting": "40 h", "value": "63.9 ± 0.64", "unit": "%"}, {"measurement": "growth yield", "setting": "72 h", "value": "75.2 ± 0.52", "unit": "%"}]}
{"smiles": "CN[C@@H]1[C@H](O)[C@H](NC)[C@H]2O[C@@]3(O)C(=O)C[C@@H](C)O[C@H]3O[C@@H]2[C@H]1O", "note": "[Spectinomycin dihydrochloride] + CCCCNC(=O)OCC#CI [3-iodo-2-propynyl butylcarbamate (IPBC)]", "values": [{"measurement": "growth yield", "setting": "40 h", "value": "104 ± 13", "unit": "%"}, {"measurement": "growth yield", "setting": "72 h", "value": "103 ± 8", "unit": "%"}]}
{"smiles": "CC(C)(C)C(=O)OCOC(=O)[C@@H]1N2C(=O)[C@@H](/N=C/N3CCCCCC3)[C@H]2SC1(C)C", "note": "[Pivmecillinam hydrochloride] + CCCCNC(=O)OCC#CI [3-iodo-2-propynyl butylcarbamate (IPBC)]", "values": [{"measurement": "growth yield", "setting": "40 h", "value": "57.8 ± 4.5", "unit": "%"}, {"measurement": "growth yield", "setting": "72 h", "value": "77.2 ± 3.1", "unit": "%"}]}
{"smiles": "CC1CCc2cc(F)cc3c(=O)c(C(=O)O)cn1c23", "note": "(configuration not stated) [Flumequine] + CCCCNC(=O)OCC#CI [3-iodo-2-propynyl butylcarbamate (IPBC)]", "values": [{"measurement": "growth yield", "setting": "40 h", "value": "78.63 ± 0.16", "unit": "%"}, {"measurement": "growth yield", "setting": "72 h", "value": "97.12 ± 0.84", "unit": "%"}]}
{"smiles": "CC(C(=O)O)c1cccc(Oc2ccccc2)c1", "note": "(configuration not stated) [Fenoprofen calcium salt dihydrate] + CCCCNC(=O)OCC#CI [3-iodo-2-propynyl butylcarbamate (IPBC)]", "values": [{"measurement": "growth yield", "setting": "40 h", "value": "73.9 ± 12", "unit": "%"}, {"measurement": "growth yield", "setting": "72 h", "value": "84 ± 9.1", "unit": "%"}]}
{"smiles": "C[C@]12CC[C@H]3C(=CCc4cc(O)ccc43)[C@@H]1CCC2=O", "note": "[Equilin] + CCCCNC(=O)OCC#CI [3-iodo-2-propynyl butylcarbamate (IPBC)]", "values": [{"measurement": "growth yield", "setting": "40 h", "value": "82.4 ± 17", "unit": "%"}, {"measurement": "growth yield", "setting": "72 h", "value": "86.8 ± 9", "unit": "%"}]}
